Source: PubChem BioAssay
Shown are actives, neighbours in structure and some others; about 3.6% of the full set was active somewhere.
TGFb inhibitor – inhibitors of TGF-b signaling | HepG2 CAGA-GFP TGF-b/SMAD3 reporter, GFP fluorescence, 18 h; TGF-beta stimulated, 500 pg/mL final | Potency, µM (titrated, usually from 46.1 µM), for the others: top-dose activity, negative = inhibition, hits mostly inhibitors | hit rate 1.2% among 410,000 | AID 588855; further: on the % scale 0 is the no-effect control and ±100 the full control effect; nearly all actives have a fitted effect of over 65% in size
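HEPG2 CAGA-GFP cells (1000/well, DMEM with 1% FBS) were pre-incubated 2 h at 37 degrees C, given compound by pin tool, then stimulated with TGF-beta at 500 pg/mL final for 18 h before per-cell GFP fluorescence imaging.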
A549 viability – kills or reduces viability of A549 cells in Nrf2 counter-screen; Potency, µM (top dose mostly 46 µM), for inactives: top-dose activity change, negative = cytotoxicity, most hits filed as inhibitors; hit rate 0.16% among 390,000; A549 ARE-Fluc cells, CellTiter-Fluor viability, 18-24 h; further: on the % scale 0 is the no-effect control and ±100 the full control effect
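A549 ARE_Fluc cells in 5% FBS OPTI-MEM were exposed to compounds in concentration-response for 18-24 h at 37 deg C. Viability was read by CellTiter-Fluor fluorescence (Ex 405/Em 525) after 30 min, before the luciferase read.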
Nrf2 inh – Nrf2 pathway inhibition; A549 ARE-Fluc reporter, luciferase luminescence, 18-24 h; Potency, µM (doses to about 46 µM), without a hit: at the highest dose activity change, negative = inhibition, most hits filed as inhibitors; hit rate 2.1% among 360,000; further: on the % scale 0 is the no-effect control and ±100 the full control effect; nearly all actives have a fitted effect of over 60% in size
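Two sequential reads on A549 ARE_Fluc cells exposed to compound for 18-24 h: a CellTiter-Fluor fluorescence read for viability, then a luciferase luminescence read for Nrf2/ARE activity.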
HepG2 tox – counter-screen for TGF-b inhibitors: cytotoxicity in HepG2 cells | hit rate 0.76% among 410,000 | AID 588856 | HepG2 CAGA-GFP viability, ATP luminescence, 18 h | Potency, µM (top dose mostly 46.1 µM), inactives show at the highest dose activity change, negative = cytotoxicity, actives largely listed as cytotoxic
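CellTiter-Glo luminescence gave cytotoxicity after 18 hours at 37 degrees C. The cells were HepG2 CAGA-GFP in 1% FBS DMEM, stimulated with 500 pg/mL TGF-beta after compound addition. %Activity was normalised to no-cell wells (complete cell-killing) and DMSO (no toxicity), and curves were fitted and classified.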
Nrf2 ARE act – Nrf2 pathway activation; AREc32 ARE-luciferase reporter (MCF7-derived line), luminescence, 24 h; AID 624171; hit rate 0.31% among 410,000; Potency, µM (top dose mostly 46.1 µM), without a hit: at the highest dose activation, actives largely listed as activators; further: % of control where 0% means no effect; nearly all actives have a fitted effect of over 65% in size
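ARE-driven firefly luciferase activity in AREc32 cells measured after a 24 hr compound exposure at 37 deg C, using Steady-Glo reagent and a 30 min room-temperature hold.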
The depositor's hits bear a star; ? = inconclusive; nt = not tested or not shown; [ ] = another dose, or the depositor's remark. The call rests on the fitted dose curve; in most records, active means well fitted curve in the direction sought with a large enough effect; inconclusive means small, poorly fitted or top-dose-only effect, or another doubt; inactive means no such curve, though single readings can be large; an effect the other way counts as inactive or inconclusive. Potency means the concentration at half of the fitted maximal effect.

SMILES | TGFb inhibitor | A549 viability | Nrf2 inh | HepG2 tox | Nrf2 ARE act
NS(=O)(=O)c1ccc(NC(=S)N2CCN(c3ccc(Cl)c(Cl)c3)CC2)cc1 | ? | -8.9% | ? | -40.2% | 1.0%
CCC(=O)C1=C(O)C(c2cccc(Oc3ccccc3)c2)CCC1=O (configuration not stated) | -23.4% | ? | 14.6µM* | -14.6% | 2.5%
C[C@H](O)C#Cc1ccc2c(c1)O[C@@H](CN(C)Cc1ccc(-c3ccccc3)cc1)[C@H](C)CN([C@@H](C)CO)S2(=O)=O | ? | nt | nt | 7.08µM* | -4.4%
CC(=O)Nc1ccc(NC(=O)c2nc(S(=O)(=O)Cc3ccccc3)ncc2Cl)cc1 | ? | 2.0% | 4.0% | -107.6% | -2.9%
O=C(COC(=O)c1ccc[nH]c1=O)Nc1ccc(S(=O)(=O)N2CCCC2)cc1 | 1.3% | -24.7% | 0.0% | -0.3% | 0.0%
COC(=O)c1sc(NC(=S)NC(=O)c2cccc(Br)c2)nc1C | 17.7% | -0.2% | 21.1% | -0.8% | 15.8µM*
O=C(O)/C=C/c1cn(Cc2ccccc2)nc1-c1ccccc1 | -0.3% | -6.9% | ? | -1.3% | -0.6%
CCc1ccc(-n2nc(CO)c(C(=O)NCCCc3ccccc3)n2)cc1 | -9.3% | 4.2% | 21.6% | 3.9% | 2.4%
O=C(/C(C=Nc1cccc(C(F)(F)F)c1)=C(/O)c1ccco1)C(F)(F)F | 0.6% | 6.7% | 27.3% | 2.1% | 7.94µM*
O=[N+]([O-])C(/C=C(\Cl)[N+](=O)[O-])=C(N1CCCCC1)N1CCCCC1 | ? | 23.1µM* | -16.7% | -30.9% | 6.7%[9.22 µM]
COc1ccc(F)cc1CSc1nnnn1-c1ccc(O)cc1 | -21.9% | -8.9% | 8.4% | -12.5% | 3.0%
C/C(=N\NC(=S)NC(C)C)c1ccccc1OC(F)F | -8.8% | 3.2% | -12.4% | 11.9% | 4.7%
CC(=O)Nc1ccccc1-c1nc2ccccc2n(CC(=O)Nc2cccc(C(F)(F)F)c2)c1=O | ? | 7.7% | 16.8% | -26.0% | 0.5%
CN(CC(=O)Nc1ccc(Cl)c(C(F)(F)F)c1)C(=O)c1ccc(S(=O)(=O)N2CCOCC2)cc1 | ? | -18.1% | ? | -22.7% | 0.5%
Cc1ccc2nc(N3CCN(Cc4nnnn4C4CCCC4)CC3)c(C#N)cc2c1 | -5.1% | 0.9% | 23.1µM* | -24.4% | -0.7%
COC(=O)/C=C/c1ccc2c(c1)S(=O)(=O)N(Cc1ccc(OC)cc1)[C@H]2CC(=O)OC | 7.4% | -5.4% | 9.2% | -2.4% | 17.8µM*
Cc1ccc(/C=C/c2ccc(N(C)C)cc2)[n+](C)c1 | -0.1% | 10.3µM* | 4.11µM* | -13.9% | 2.7%
Cc1ccc(NC(=O)O/N=C/c2c(C)nn(C(C)(C)C)c2C)cc1Cl | -10.5% | 1.3% | 0.326µM* | -22.9% | -3.3%
Cc1cc(N2CCN(C(=O)Nc3ccc(F)cc3F)CC2)c2ccccc2n1 | 0.9% | -13.1% | -25.0% | -20.0% | 2.0%
c1ccc(-n2nnnc2SCc2ccccn2)cc1 | 1.2% | -4.1% | 11.6% | -3.2% | 1.6%
COc1ccccc1/C=C/C(=O)OCC(=O)N1c2ccccc2CC1C (configuration not stated) | 6.1% | 2.2% | -19.6% | -7.5% | -0.5%
CCC[N+](C)(C)c1ccc(/C=C/c2ccnc3ccccc23)cc1 | 2µM* | nt | nt | -50.1% | nt
CC(C)OCc1cc(CN2CCN(c3ccccc3)CC2)c(O)c2ncccc12 | 2.24µM* | 0.6% | -18.0% | -35.8% | -0.8%
C[C@@H]1CN([C@H](C)CO)S(=O)(=O)c2ccc(Br)cc2O[C@@H]1CN(C)Cc1ccc(-c2ccccc2)cc1 | 15.8µM* | nt | nt | -57.3% | -3.4%
CSc1nc(N(C)C)nc(N2CC(=O)N(CCNS(=O)(=O)c3ccc(C)cc3)C2=N)n1 | 8.2% | -5.9% | -23.1% | 5.1% | 2.5%
SMILES | TGFb inhibitor | A549 viability | Nrf2 inh | HepG2 tox | Nrf2 ARE act
Cc1ccc(F)cc1-c1nc(NC(C)C)nc2cc(-c3ccccc3)sc12 | 0.3% | nt | nt | -17.0% | 6.9%
COc1ccc(C(=O)NCCn2cc(SCc3c(F)cccc3Cl)c3ccccc32)cc1 | 15.8µM* | ? | ? | -11.9% | 0.2%
CCN(Cc1ccccc1)S(=O)(=O)c1ccc(C(=O)N(CCCN(C)C)c2nc3cc4c(cc3s2)OCCO4)cc1 | ? | -8.1% | ? | -92.6% | 2.5%
O=C(CSc1nnc(NC(=O)c2ccccc2)s1)NCc1ccco1 | -3.4% | -2.5% | 9.9% | -8.5% | 4.47µM*
COC(=O)c1c(C)[nH]c(C(=O)/C=C/c2ccc(C)cc2)c1C | -7.5% | 8.2% | 2.59µM* | 1.9% | 2.7%
CCc1nn2c(=O)cc(COC(=O)c3ccc(NC(=O)C4CCCCC4)cc3)nc2s1 | 0.9% | -7.4% | nt | 0.5% | 0.9%
CCOc1cc(/C=N/NC(N)=O)cc(Br)c1OCC(=O)Nc1ccccc1C | ? | -4.9% | -11.5% | -18.7% | 2.6%
O=C(CCCCCN1C(=O)CCC1=O)NCc1ccccc1 | -7.2% | -3.6% | 0.9% | -1.1% | 0.4%
Cc1nn(-c2ccc(N3CCOCC3)nn2)c(C)c1CCC(=O)NCc1ccc(Cl)cc1 | ? | 15.8% | 12.1% | -13.6% | -0.8%
Cc1nc(N2CCCC2)ncc1C(=O)Nc1ccc(OC(F)(F)F)cc1 | -10.0% | -11.5% | nt | 4.2% | -0.6%
O=C1NC(Cc2ccccc2)C(=O)N1Cc1ccccc1 (configuration not stated) | 9.4% | 0.8% | -6.0% | -2.0% | -0.4%
COC(CNC(=O)c1ccc2nc(-c3ccccc3)c(-c3ccccc3)nc2c1)OC | 1.0% | -15.4% | 16.4µM* | -2.2% | -0.4%
O=C(N/N=C/C(Br)=C\c1ccccc1)c1n[nH]c2c1CCC2 | ? | -8.6%[1.84 µM] | ? | -44.1% | 14.1µM*
Cc1[nH]n(-c2ccccc2)c(=O)c1C(=O)c1ccc(Cl)cc1 | -35.4% | -24.1% | 16.4µM* | -78.9% | 0.4%
CCC(C)N(C(=O)CSc1nc(-c2cccs2)nc2ccccc12)C1CCS(=O)(=O)C1 (configuration not stated) | ? | ? | 8.2µM* | 6.0% | 2.4%
